# Values joined by “and” are separate entries in the source; they are usually repeats but may differ in a detail not shown here. Equal entries are not always repeated.
# Legend:
# Format in all cases: functional
# [1] = biological target: Solute carrier family 2, facilitated glucose transporter member 1 (Homo sapiens) (UniProt P11166); test: ST_JUDE_LEISH: Cytotoxicity at 2uM final concentration against transgenic Leishmania Mexicana promastigotes LmGLUT1 that are glucose transport deficient and complemented with the human glucose transporter GLUT1. Activity is measured by DNA content using SYBR green in vitro
# [2] = biological target: Hexose transporter 1 (Plasmodium falciparum) (UniProt O97467); test: ST_JUDE_LEISH: Cytotoxicity at 2uM final concentration against transgenic Leishmania Mexicana promastigotes LmPfHT that are glucose transport deficient and complemented with the Plasmodium falciparum hexose transporter. Activity is measured by DNA content using SYBR green in vitro
# [3] = biological target: Glucose transporter (Leishmania mexicana) (UniProt O61059); test: ST_JUDE_LEISH: Cytotoxicity at 2uM final concentration against transgenic Leishmania Mexicana promastigotes LmGT2 that are glucose transport deficient and complemented with the L. Mexicana glucose transporter 2. Activity is measured by DNA content using SYBR green in vitro
# Chain of Solute carrier family 2, facilitated glucose transporter member 1 (Homo sapiens) (P11166 whole entry): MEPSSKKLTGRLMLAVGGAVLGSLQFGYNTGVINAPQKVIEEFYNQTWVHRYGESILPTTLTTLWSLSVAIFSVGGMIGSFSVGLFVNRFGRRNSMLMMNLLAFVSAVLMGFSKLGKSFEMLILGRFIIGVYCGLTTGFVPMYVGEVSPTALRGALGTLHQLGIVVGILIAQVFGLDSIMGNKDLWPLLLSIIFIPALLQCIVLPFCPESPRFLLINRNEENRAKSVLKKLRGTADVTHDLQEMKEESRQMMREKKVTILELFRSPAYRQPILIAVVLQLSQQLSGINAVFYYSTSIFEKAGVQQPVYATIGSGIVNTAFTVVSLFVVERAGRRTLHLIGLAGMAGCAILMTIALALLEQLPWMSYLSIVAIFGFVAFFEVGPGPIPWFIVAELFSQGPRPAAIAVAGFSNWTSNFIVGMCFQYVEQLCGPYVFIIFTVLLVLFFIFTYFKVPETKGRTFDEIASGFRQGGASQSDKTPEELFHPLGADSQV
Structure (SMILES),inhibition [1],inhibition [2],inhibition [3]
CC(C)C[C@H](NC(=O)c1ccc(OCCN2CCOCC2)cc1)C(=O)N[C@H](/C=N/N(C)C(=O)c1ccccc1)CCc1ccccc1,3.84%,8.34%,2.75%
COc1ccc2nccc([C@@H](O)CN3CCC(NCc4nc5c(F)cccc5[nH]4)CC3)c2c1,1.46%,0.84%,-0.41%
CC(C)(CN)c1nc(-c2ccc(Br)c(O)c2)c(-c2ccncc2)[nH]1,1.39%,1.51%,2.58%
OC1CCCN(Cc2cccc(-c3ccc(-c4nc5ccccc5[nH]4)cc3)c2)C1 (stereo not drawn),3.91%,5.45%,-2.43%
Cc1cc(=O)oc2c1ccc1oc(C(O)c3ccc(Cl)cc3)c(C)c12 (stereo not drawn),-0.12%,0.59%,-1.6%
COc1ccc(Nc2nc(NN=Cc3cc(Br)c(O)cc3O)nc(Nc3ccc([N+](=O)[O-])cc3)n2)cc1,0.58%,0.96%,1.09%
CC(C)N1CCN(C(=O)c2ccc(CN(C)CCCN3CCN(c4cccc(Cl)c4Cl)CC3)s2)CC1,0.58%,0.7%,0.8%
CCC1CN2CCc3c([nH]c4ccccc34)[C@@H]2C[C@@H]1CC1NCCc2cc(OC)c(OC)cc21 (stereo partly drawn),-0.82%,-1.25%,-1.42%
CN(C)c1ccc(CN2CCC(NC(=O)c3ccc(-c4cccc(F)c4)s3)CC2)cc1,4.53%,5.36%,1.82%
COc1ccc2c(=NN=Cc3c(OC)ccc4ccccc34)cc(C)[nH]c2c1,2.05%,2.99%,4.08%
COc1cc(Nc2ccnc3ccc(C(F)(F)F)cc23)cc(OC)c1OC,18.2%,23.1%,12.6%
CN(CCCN(C)c1cc(NC(=O)c2cccc(F)c2)ccn1)Cc1cccc(O)c1,-2.2%,0.99%,-0.68%
NC(=O)Nc1ccc2c(Nc3ccc(OCc4ccccc4)cc3)ncnc2c1,-1.45%,-0.35%,-2.05%
O=C(Nc1ccncc1)c1cn(-c2ccccc2)nc1-c1cccs1,5.19%,2.4%,3.52%
Cc1ccc(Nc2nc(C)cc(N3CCN(CCc4ccccc4)CC3)n2)cc1,3.08%,3.31%,-1.99%
CCCCOc1ccc(C(=O)C(CCC(CNC(C)(C)C)C(=O)c2ccc(OCCCC)cc2)CNC(C)(C)C)cc1 (stereo not drawn),43.9%,12.2%,31.8%
O=C(Nc1cccc(-c2ccc(CN3CCCC3)cc2)c1)c1cccc(Cl)c1,-0.6%,0.05%,0.25%
COc1ccc2nccc(N3CCC(NCCNCc4ccc5c(n4)NC(=O)CS5)C3)c2n1 (stereo not drawn),3.26%,4.23%,4.55%
Cc1cc(N[C@@H](Cc2ccccc2)C(=O)NCCOc2ccccc2)nc(NCCc2cccs2)n1,8.11%,7.52%,6.47%
Cc1cccc2nc(-c3ccc(-c4ccc(CN5CCN(CCN6CCOCC6)CC5)cc4)s3)[nH]c12,2.9%,3.89%,1.02%
N#CCCN1CCN(Cc2cccc(-c3ccc(-c4nc5ccccc5[nH]4)s3)c2)CC1,-1.29%,-2.37%,-0.4%
Cc1ccc2[nH]c(Nc3ccc(Nc4nc5cc(C)ccc5[nH]4)c(C)c3)nc2c1,0.87%,2.18%,0.88%
COc1c(C2CCN(CCCCNC(=O)c3oc(-c4ccc(Cl)cc4)cc3CO)CC2)ccc2c1CCCC2,1.58%,1.81%,3.08%
CCOc1cc(C)ccc1C1CCN(CCCCNC(=O)c2coc(-c3ccc(Cl)cc3)c2)CC1,0.96%,3.18%,2.06%

Structure (SMILES),inhibition [1],inhibition [2],inhibition [3]
CN1CCN(Cc2ccc(-c3cc4nccc(Nc5ccc(Oc6ccccc6)cc5)c4cc3Cl)o2)CC1,1.96%,2.5%,2.69%
Cc1cc2c(cc1C(F)(F)F)N(C(=O)Nc1ccc(OCCN(C)C)c(C(F)(F)F)c1)CC2,2.99%,2.92%,0.83%
COc1cc2c(cc1NC(=O)CN1CCN(C(=O)c3ccco3)CC1)oc1ccccc12,4.29%,2.47%,-0.96%
Cc1cccc2nc(-c3cccc(-c4ccc(C(=O)NCc5nccn5C)cc4)c3)[nH]c12,1.94%,3.7%,1.69%
Cc1cc(NCC2CCN(CC3CCCCC3)C2)nc(Nc2ccc(Cl)cc2)n1 (stereo not drawn),7.03%,5.29%,2.45%
Cc1ccc(NC(=O)c2cccc(C#N)c2)cc1-c1ccc(C(=O)Nc2ccncc2)cc1,7.71%,9.75%,4.44%
COc1ccc(CCN(C)CCCOc2ccc(NC(=O)c3cccc4c(=O)c5ccccc5[nH]c34)cc2)cc1OC,5.62%,2.58%,1.73%
COCCNC(=O)C(CNC(=O)c1ccc2c(c1)OCO2)NC(=O)c1ccc(-c2ccccc2)cc1 (stereo not drawn),3.8%,0.37%,0.64%
CC1CC(NCCCNc2cc(=O)c3ccccc3[nH]2)c2c(Cl)c(Cl)cc(Cl)c21 (stereo not drawn),5.21%,3.08%,1.22%
Cc1ccccc1C1CCN(C2CCC(NC(=O)/C=C/c3cccc(F)c3)CC2)CC1 (stereo not drawn),6.96%,8.22%,7.51%
COCC(=O)Nc1nc2ccccc2[nH]1,2.56%,2.67%,2.36%
N#Cc1cccc(NC(=O)Nc2ccc(-c3csc(-c4nc5ccccc5[nH]4)c3)cc2)c1,7.99%,9.33%,3.91%
COc1cc(C2C(Oc3ccccc3)C(=O)N2Cc2ccc(F)cc2)cc(OC)c1OC (stereo not drawn),3.73%,3.29%,2.56%
O=C(/C=C/c1ccc(Cl)c(Cl)c1)NCCCCCN1CCC(NC(=O)Nc2ccc(F)cc2F)CC1,1.35%,2.88%,1.33%
CC(C)N1CCN(C(CN2CCN(CCCOc3ccc4nonc4c3)CC2)c2ccc(F)cc2)CC1 (stereo not drawn),-0.47%,-1.18%,-1.91%
COc1ccc(-c2cccc(NC(=O)c3cccc(C#N)c3)c2)cc1CN1CCCN(C)CC1,1.45%,1.13%,5.93%
CC(C)(C)c1ccc2oc(=O)n(C3CCN(C(=O)c4ccc([N+](=O)[O-])o4)CC3)c2c1,5.8%,10.9%,0.29%
Nc1nc(N)c2cc(NS(=O)(=O)c3ccc(-c4ccccc4)cc3)ccc2n1,4.33%,3.47%,3.56%
CC(C)CCn1c(Sc2ccc([N+](=O)[O-])cc2C(F)(F)F)nnc1-c1ccccc1Cl,1.8%,1.95%,2.26%
O=C(c1csc(-c2cccnc2)n1)N1CCc2cc3nccc(N4CCN5CCC[C@H]5C4)c3cc21,15%,8.81%,5.59%
O=C(/C=C/c1ccc(Cl)c(Cl)c1)NCCCCN1CCCN(C(=O)Nc2ccc(C(F)(F)F)cc2)CC1,3.18%,4.68%,1.09%
Nc1ncc(-c2ccccc2)cc1-c1nc2cc(Cl)c(F)cc2[nH]1,7.29%,8.28%,3.16%
Cc1cc2ccc(/C=C/C(=O)NC3CCC(CCN4CCc5ccc(C#N)cc5CC4)CC3)cc2[nH]1 (stereo not drawn),4.47%,5.55%,2.92%
c1ccc(C(c2cccs2)N2CCN(Cc3ccc(OCCCN4CCCCC4)cc3)CC2)cc1 (stereo not drawn),7.65%,6.22%,5.51%

Structure (SMILES),inhibition [1],inhibition [2],inhibition [3]
Cc1cc(O)c(C(C)C)cc1C1(c2cc(C(C)C)c(O)cc2C)OC(=O)c2ccccc21,8.43%,6.64%,6.75%
CN1CCN(c2ccnc3ccc(NC(=O)Nc4ccc(-c5ccncc5)c5ccccc45)cc23)CC1,3.36%,0.39%,5.81%
Cc1cccc2nc(-c3ccc(-c4cccc(CNCc5cccc(N)c5)c4)s3)[nH]c12,2.48%,1.7%,2.35%
O=C(CSc1nccn1Cc1ccco1)Nc1cc(C(F)(F)F)ccc1Cl,13.1%,10.5%,9.28%
CC(C)c1ccc(CN2CCC(CNC(=O)c3cc(-c4ccc(N(C)C)cc4)cs3)C2)cc1 (stereo not drawn),2.27%,3.51%,2.27%
CC(C)(C)c1ccc(CN2CCCCC(NC(=O)c3cc(-c4ccccc4Cl)cs3)C2)cc1 (stereo not drawn),2.83%,3.91%,1%
COc1ccc2nccc(N3CCC(O)(CCNCc4ccc5c(n4)NC(=O)CO5)CC3)c2n1,2.27%,3.33%,2.81%
CCCCN(CCCC)CCCCNc1c2ccccc2nc2ccccc12,26%,31.3%,12.3%
COc1ccc(Cn2c(=O)[nH]c3cc(C(=O)NC4CCN(Cc5ccccc5)CC4)ccc3c2=O)cc1,2.2%,0.63%,2.59%
CN1CCCN(Cc2cccc(-c3ccc(NC(=O)c4ccc(Cl)cc4)cc3)c2)CC1,55.2%,50.2%,21.9%
COc1ccc(-c2ccc(NC(=O)c3ccc(C#N)cc3)cc2)cc1CN1CCC(O)CC1,-0.1%,-0.59%,-0.53%
Oc1ccccc1CNCC12CC3CC(CC(C3)C1)C2,3.18%,2.08%,2.13%
CN(Cc1ccc(C#N)cc1)C1CCN(c2cc(NC(=O)c3ccc(F)cc3)ccn2)CC1,1.28%,2.79%,-1.93%
O=C(Nc1cccc(N2CCC(NCCCc3ccncc3)CC2)c1)c1cccc(C(F)(F)F)c1,3.33%,5.68%,4.83%
CNc1ccc(CNCc2cccc(-c3ccc(-c4nc5cccc(C)c5[nH]4)cc3)c2)cc1,7.63%,5.63%,0.87%
c1cc2c3c(cccc3c1)NC(CCCCCCCCC1=Nc3cccc4cccc(c34)N1)=N2,2.66%,1.67%,2.28%
COc1ccc(Nc2nccc(NCC(O)c3ccc(C(F)(F)F)cc3)n2)cc1 (stereo not drawn),2.9%,5.27%,2.61%
CN(C)c1nc2cc(-n3cnc4cc(-c5ccc(Cl)cc5)sc4c3=O)ccc2n1CCCN1CCCC1,12%,13.9%,6.91%
CNC(=O)c1ccccc1Nc1nc(Nc2cccc(CS(C)(=O)=O)c2)ncc1C,3.44%,11.9%,8.04%
O=C(Nc1cccc(-c2ccc(-c3nc4ccccc4[nH]3)s2)c1)c1ccncc1,1.95%,9.91%,3.84%
C=CC(=O)Nc1ccc(Cl)cc1C(O)c1ccccc1 (stereo not drawn),2.6%,2.07%,2.36%
CCOC(=O)CNC(=O)N1CCN(C(=O)NCC(=O)OCC)CC1,0.06%,0.22%,1.45%
COc1ccc2ncc(F)c(CCN3CC(O)C(CNCc4nc5c(cc4Cl)OCC(=O)N5)C3)c2n1 (stereo not drawn),0.46% and 5.05% and 0.19%,-1.18% and 4.64% and 0.49%,-0.57% and 3.05% and -1.68%
